Values joined by “and” are separate entries in the source; they are usually repeats but may differ in a detail not shown here. Identical values can stand only once. Screen size: about 34,000 compounds; about 290 (0.85%) showed an effect of 50% or more. Shown is part of a subset that was picked to be rich in strong results.
System: Plasmodium falciparum
Assay: Plasmodium falciparum sporozoite viability assay
Assay type: functional, organism-based
Set-up: scale not given: in the data most compounds retested in dose-response had high values

SMILES | Percent Effect [%] | Percent Effect (10 mM as filed; unlikely as a test dose)
Cc1ccc(C(C)NC(=O)CNCCn2cccn2)cc1C (configuration not stated) | -5.595 | 
COCC(=O)N1CCN(Cc2csc(-c3ncccn3)n2)CC1 |  | -31.63% and -33.22% and -17.89%
CN(C)c1cc(N2CCN(c3ccccn3)CC2)ncn1 | -18.98 | 
CN(C)c1nc2c(c(N3CCc4ccccc4C3)n1)CCNC2 | 6.667 | 
CC(=O)NCCC(=O)NCc1cc(Br)ccc1OC(F)F | -22.55 | 
Cc1noc(CNc2ccc(C(=O)N3CCCC(C)C3)cc2C)n1 (configuration not stated) |  | 12% and 12.75% and 4.849%
CN1CCOC(CNC(=O)CCCOc2ccccc2F)C1 (configuration not stated) |  | 51.69% and 61.26% and 47.35%
CN1CCC(c2cccc(Cc3ccc(C(F)(F)F)cc3)n2)CC1 | 3.398 | 
CCC(=O)Nc1ccc(N2CCC(OC)CC2)c(C(F)(F)F)c1 | 1.93 | 
Cn1ccnc1CN1CCN(CC(=O)NCc2cccs2)CC1 | 11.24 | 
CCNc1cc2c(nn1)CCN(C(=O)c1ccc3c(c1)OCO3)C2 | 6.984 | 
CC(NCc1ccccc1Cl)c1ccc2[nH]c(=O)[nH]c2c1 (configuration not stated) | 4.238 | 
Cc1cncc(NC(=O)c2ccc(CN3CCCC(C(N)=O)C3)cc2)c1 (configuration not stated) |  | -5.227% and 10.36%
COc1cccc(OCC2CCCN(C3CCN(C(C)=O)CC3)C2)c1 (configuration not stated) |  | -11.14% and -12.8% and -12.12%
CSc1cc2c(cc1NC(=O)NCC1CCOC1)OCCO2 (configuration not stated) |  | 105.7% and 100.9% and 97.86%
Cc1nc(CN2CC(CCCc3ccccn3)(C(=O)N(C)C)C2)co1 | -0.6757 | 
NC(=O)C1CCN(Cc2csc(-c3ncccn3)n2)CC1 |  | -22.27% and -16.43% and -15.46%
Cc1ccnc(NC(=O)c2[nH]nc(C(C)C)c2Br)c1 |  | 109% and 104.4% and 105.9%
Cc1sc2c(C3CCNCC3)nc(Nc3cccc(F)c3)n2c1C.Cl |  | 63.64% and 42.54% and 49.37%
COCCn1ccc2c(C(=O)Nc3nc4c(s3)CCC4)cccc21 |  | 69.11% and 95.7% and 86.17%
COc1ccc(CN2CCN(C(C)=O)CC3(CC(=O)N(C)C3)C2)cc1.O=C(O)C(F)(F)F (configuration not stated) | 6.785 | 
O=C(c1cn(-c2ccccc2Cl)nn1)N1CCSCC1 |  | -17.97% and -41.49%
Cc1noc(C)c1CC(=O)N[C@@H]1CC[C@@H](Oc2ccccc2)[C@@H]1O | 3.978 | 

SMILES | Percent Effect [%] | Percent Effect (10 mM as filed; unlikely as a test dose)
CCOc1cc([C@H]2N[C@@H](c3nc(C)cs3)Cc3ccsc32)ccc1OC | 5.89 | 
CSc1cc2c(cc1NC(=O)NCCn1ccnc1)OCCO2 |  | 101.5% and 100.4% and 104.7%
CCN1CCC(CNC(=O)Nc2cc(C)on2)C1 (configuration not stated) | 13.21 | 
CC(C)COCCCNC(=O)NCC(O)c1cccc(F)c1 (configuration not stated) | 2.496 | 
CC(C(=O)N1CCN(Cc2ccc3c(c2)OCO3)CC1)n1ccnc1 (configuration not stated) | 3.608 | 
Cc1cnc(CN(C)C2CCN(Cc3nnc(C4CC4)o3)C2)o1 (configuration not stated) | 13.1 | 
Cc1cnn(CCNCc2nnc(C3CC3)o2)c1 | 9.956 | 
CCOc1ccnc(N2CCN(C(=O)c3c(CC)noc3C)CC2)n1 | -6.802 | 
CCCOC(=O)N1CCn2nc(-c3nc4ccccc4n3C)cc2C1 |  | 47.05% and 19.27%
Cl.O=C(NCC(F)F)c1cnc(C2CCCN2)cn1 (configuration not stated) | 6.016 | 
CC(Cn1cccn1)NC(=O)NCCc1cccs1 (configuration not stated) | -5.389 | 
COc1cccc(-c2ncc(CN3C[C@@H]4CC[C@H](C3)N(C)C4=O)s2)c1 |  | 84.86% and 76.95%
O=C1CCCN1CCCC(=O)N1CCCC(c2ccn[nH]2)C1 (configuration not stated) | 5.64 | 
Cn1cncc1CN1CCC(O)(Cn2nc(-c3cccs3)oc2=O)CC1.O=C(O)CC(O)(CC(=O)O)C(=O)O | -17.63 | 
CC(NC(=O)NCCCn1cncn1)c1ccc2c(c1)CC(=O)N2 (configuration not stated) | 3.485 | 
O=C1NCCN1C1CCN(CCOc2cccc3ccccc23)CC1 | 0.4468 | 
Cc1noc(C)c1C(=O)N1C[C@@H]2CN(Cc3cccnc3)CCO[C@@H]2C1 | -15.82 | 
Cn1cnc(S(=O)(=O)NCCCN2CCCCCC2=O)c1Cl | -2.417 | 
CC(=O)N1CC[C@H]2OCC[C@@]2(C(=O)NCCc2ccccn2)C1.O=C(O)C(F)(F)F | -10.77 | 
CN1CCN(S(=O)(=O)c2ccc(Cl)c(Cl)c2)c2cnccc21 |  | -22.78% and -8.887%
Nc1ncc(-c2ccc(Cl)cc2)c(C2CCCNC2)n1 (configuration not stated) | 17.56 | 
CNc1cc(C)nc(N2C[C@H](C3CC3)[C@@H](N)C2)n1 |  | 11.54% and 8.166% and -2.157%
Cc1ccc(Sc2ccc(N3CCC(C(=O)O)CC3)nn2)cc1 |  | 64.84% and 62.96%

SMILES | Percent Effect [%] | Percent Effect (10 mM as filed; unlikely as a test dose)
COCCOc1ccc(S(=O)(=O)Nc2cccnc2O)cc1C |  | -10.26% and -4.441%
COc1ccc(C(CO)NC(=O)Nc2cccc(C(C)=O)c2)cc1 (configuration not stated) |  | 15.43% and 22.65%
O=C(NC1=NCCCN1c1ccc(Cl)cc1)c1cccc(Cl)c1 |  | -9.725% and -15.1% and -5.453%
CN1CCCC1c1ccnc(-c2ccccc2)n1 (configuration not stated) | 8.44 | 
OCC1CCCN1c1cc(NCCc2ccsc2)ncn1 (configuration not stated) |  | 86.32% and 73.55%
Cc1ccc(Nc2nccc(C3CCN(C(=O)CO)C3)n2)nc1 (configuration not stated) |  | -6.369% and -30.39% and -30.26%
COc1ccc2cc(C3CN(C(=O)CCNC(C)=O)CCO3)ccc2c1 (configuration not stated) |  | 97.44% and 100.2% and 98.47%
CCCNC(=O)c1ncn2c1CN(CC(C)C)S(=O)(=O)c1ccccc1-2 | 20.71 | 
CNc1cc(C)nc(N2C[C@H](NC(=O)C3CCOCC3)[C@@H](C3CC3)C2)n1 |  | -9.822% and -7.832% and -7.881%
c1ccn2c(C3CCCN3Cc3nc(C4CC4)no3)nnc2c1 (configuration not stated) | -1.432 | 
COc1ccc(-c2cc(C3CCCNC3)ccn2)cc1.Cl (configuration not stated) | 3.809 | 
Cc1nc(-c2ccsc2)sc1C(=O)N1CCn2c(C)nnc2C1 | 4.116 | 
CC1CN(c2ccccc2Cl)C(=O)CN1C(=O)c1c[nH]c(=O)c(Cl)c1 (configuration not stated) | 1.644 | 
CCc1ocnc1C(=O)N1CCCC1c1noc(C(C)C)n1 (configuration not stated) | -5.615 | 
COc1ccc(COCC(=O)N2CCN(CC(C)(C)O)CC2)cc1 |  | 7.514% and -16.19% and -8.725%
CC(=O)Nc1ncc(S(=O)(=O)Nc2cccc(F)c2)s1 |  | -17.58% and -16.77%
CNc1cc(C)nc(N2C[C@@H](C(=O)O)[C@H](C3CC3)C2)n1 |  | 73.63% and 80.29% and 69.7%
COCC(=O)N1CC(c2ccnc(Nc3ccc(C)cn3)n2)C1 |  | 0.1159% and 3.964% and -12.15%
O=C(CCCc1nc(-c2ccccc2)no1)N1CCN(CCO)CC1 | 11.73 | 
Cl.c1cc(OCc2ccc3c(c2)OCO3)ccc1CNC1CC1 |  | 33.09% and 60.95% and 82.86%
CCC(=O)N1CC[C@H](O)[C@@H]1Cc1ccccc1 | -1.986 | 
Cc1nc(C)n(C2CCCN(C(=O)c3csc(CC(C)C)n3)C2)n1 (configuration not stated) | 0.06439 | 
OC[C@@H]1CCCN1c1ccc(-c2nc(COc3ccccc3)no2)cn1 | 3.859 | 

SMILES | Percent Effect [%] | Percent Effect (10 mM as filed; unlikely as a test dose)
Cc1ccc(CC(=O)N2CCN(c3nccs3)CC2)s1 | 2.447 | 
CCn1cc(NC(=O)NCCN2CCCc3ccccc32)cn1 | -384.2 | 
CC(C)N1CCO[C@@H]2CN(C(=O)NCc3ccccc3)CC[C@@H]2C1.O=C(O)C(F)(F)F | 8.185 | 
CC(C)CC(=O)N1CCC(Nc2nc(O)cc(-c3ccsc3)n2)CC1 | 14.33 | 
Cc1nn(CC(C)C)c(N(C)C)c1CNCc1ccccc1CO | 9.702 | 
c1cc(-c2nc(CN3CCc4c(ncn4C4CC4)C3)cs2)cs1 |  | 57.35% and 45.82% and 61.3%
NC(=O)CN1CCC2(CC1)CC(=O)c1ccc3ccccc3c1O2 |  | 14.56% and 23.77% and 28.36%
CCSCCNC(=O)c1cnc(-c2ccccc2)nc1O | 2.095 | 
COCc1cncc2c1CCN(C(=O)c1ccc(C#N)cc1)C2.O=C(O)C(F)(F)F | 7.706 | 
Nc1cccc(C2CN(C(=O)CN3CCOCC3)CCO2)n1 (configuration not stated) | 3.517 | 
O=C1[C@H]2CN(C(=O)[C@H]3CCCO3)C[C@H]2CN1CC1CC1 | 2.539 | 
Cc1c[nH]nc1C1CN(Cc2cnn(-c3ccccc3C(=O)O)c2)C1 | -1.554 | 
O=C(Nc1ccc(Cl)cn1)c1nn(C2CCS(=O)(=O)C2)c2c1CCCC2 (configuration not stated) |  | 72.26% and 68.39%
Cn1ncc2c1CCCC2NCc1cnc(-c2ccccc2)nc1 (configuration not stated) | 18.56 | 
c1ccc2oc(CN3CCCC3c3noc(C4CC4)n3)nc2c1 (configuration not stated) | 8.668 | 
CCn1c(N)nc2cc(C(=O)NCCc3ccccc3F)cnc21 |  | 83.82% and 65.98%
Cc1noc(CN(CCc2cccs2)Cc2cccc(C#N)c2)n1 |  | -26.23% and -21.92%
OCC1CCCN1c1cc(NCCc2ccccn2)ncn1 (configuration not stated) |  | 91.05% and 79.59%
CC(=O)Nc1nc(C(=O)N2CCC(Nc3cccnn3)CC2)cs1 | -14.59 | 
Cc1nccc(-c2cccc(-c3ccn(CC4CCNC4)n3)c2)n1 (configuration not stated) |  | -3.675% and -28.15% and -23.4%
Cc1nc(C)n(CC2CCCN(Cc3ccccc3C#N)C2)n1 (configuration not stated) | 4.939 | 
CC(C)NC(=O)C1CN(C(=O)Nc2ccc(F)cc2)CC12CCOCC2 (configuration not stated) | -6.778 | 
Cc1ccc(CN2CCC3(CC2)CCN(C(=O)c2cccn2C)C3)cc1.O=C(O)C(F)(F)F | -1.664 | 

— ChEMBL document CHEMBL3988442, “University of Dundee, Small-Polar-MMV Screening Library” (2021)
